Results taken from PubChem BioAssay (NCI).
Compounds without any hit were thinned out: in the full panel of roughly 79,000, 15% have a hit. A number with no mark means an inactive call. Active and inactive are the calls of the source. Cut-off read from the data, not from the text of the source: active = growth inhibition above about 70%; inactive = the rest.

Assays:
[1] = NCI Yeast Anticancer Drug Screen. Data for the rad50 strain (AID 155);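 note: 0% = growth of vehicle-only cultures of the same strain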; conditions: S. cerevisiae rad50 strain growth inhibition, active compounds read high
Procedure, shortened: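 Yeast carrying a defined DNA repair defect were exposed to test compounds, and growth was compared with vehicle-treated controls to give percent inhibition.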

[2] = NCI Yeast Anticancer Drug Screen. Data for the mec2-1 strain (AID 157); conditions: S. cerevisiae mec2-1 strain, active compounds read high
Procedure, shortened: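 Readout is yeast growth inhibition, normalised to vehicle-treated controls, in the mec2-1 strain exposed to compound.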

[3] = NCI Yeast Anticancer Drug Screen. Data for the sgs1 mgt1 strain (AID 161);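 note: 0% = growth of cultures given vehicle only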; conditions: S. cerevisiae sgs1 mgt1 strain, active compounds read high
Procedure, shortened: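 Yeast cells carrying a defined DNA-repair defect were exposed to test compounds. Growth inhibition was measured relative to vehicle-treated controls.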

[4] = NCI Yeast Anticancer Drug Screen. Data for the cln2 rad14 strain (AID 165);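 note: 0% = growth equal to vehicle treated cultures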; conditions: S. cerevisiae cln2 rad14 strain, active compounds read high
Procedure, shortened: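 Relative to vehicle controls, growth inhibition of compound-treated cln2 rad14 yeast was recorded.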

[5] = NCI Yeast Anticancer Drug Screen. Data for the bub3 strain (AID 167); conditions: S. cerevisiae bub3 mutant strain, active compounds read high
Procedure, shortened: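 Compounds were applied to a genetically altered yeast strain carrying a cell-cycle control defect. Growth inhibition was scored against vehicle-treated controls.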

[6] = NCI Yeast Anticancer Drug Screen. Data for the mlh1 rad18 strain (AID 175); conditions: S. cerevisiae mlh1 rad18 strain growth inhibition, active compounds read high
Procedure, shortened: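 Test agents were incubated with a yeast strain of defined genotype (DNA damage repair defect). Inhibition of growth was derived by comparison with vehicle-exposed cultures.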

[7] = at 5.0 µM (retest, dose inferred, filed as 0.5)
[8] = at 50.0 µM (retest, dose inferred, filed as 5.0)

Row | Compound | growth inhibition [1, 7] | growth inhibition [1, 8] | growth inhibition ([1]; at 50.0 µM) | growth inhibition [2, 7] | growth inhibition [2, 8] | growth inhibition ([2]; at 50.0 µM) | growth inhibition [3, 7] | growth inhibition [3, 8] | growth inhibition ([3]; at 50.0 µM) | growth inhibition [4, 7] | growth inhibition [4, 8] | growth inhibition ([4]; at 50.0 µM) | growth inhibition [5, 7] | growth inhibition [5, 8] | growth inhibition ([5]; at 50.0 µM) | growth inhibition [6, 7] | growth inhibition [6, 8] | growth inhibition ([6]; at 50.0 µM)
1 | Oc1ccc(C2SC(c3ccc(O)cc3)SC(c3ccc(O)cc3)S2)cc1 (configuration not stated) | 14% | 98% (active) | 97.6% (active) | -1% | 96% (active) | 99.3% (active) | -23% | 99% (active) | 99% (active) | 23% | 98% (active) | 98.4% (active) | 30% | 99% (active) | 98.1% (active) | 35% | 99% (active) | 98.8% (active)
2 | Cc1cccc(NC(=O)CCc2ccc(Cl)cc2)n1 | 2% | 1% | 6.3% | -17% | -6% | 2.55% | 2% | 13% | 0.2% | -6% | -15% | 41.8% | -1% | 0% | 9.9% | 8% | -7% | -2.8%
3 | CC(=O)NNc1nc(C)c(C(=O)NNC(=O)C(=O)Nc2ccc(Cl)cc2Cl)s1 | 1% | 82% (active) | 54.6% | 1% | 94% (active) | 39.4% | 5% | 87% (active) | 53.2% | -4% | 85% (active) | -38.2% | 5% | 89% (active) | 45.4% | -2% | 89% (active) | 73.9% (active)
4 | CCCCCCc1ccc(O)c(Cl)c1 | 0% | 28% | 98.8% (active) | 0% | 15% | 94% (active) | -1% | 15% | 77.3% (active) | -4% | -3% | 44.1% | -5% | -8% | 57.4% | 0% | 19% | 89.6% (active)
5 | Oc1ccc2c(ccc3ccccc32)c1 | 1% | 98% (active) | 97.5% (active) | -4% | 100% (active) | 97.3% (active) | 0% | 91% (active) | 99.4% (active) | -3% | 99% (active) | 99% (active) | 4% | 88% (active) | 99% (active) | -1% | 99% (active) | 99.2% (active)
6 | CN(C(=O)c1cccs1)C(=S)N1CCN(c2ccccc2)CC1 | -26% | 66% | 79.8% (active) | 6% | 68% | 67% | -2% | 70% (active) | 84.8% (active) | -8% | 56% | 49.9% | -14% | 83% (active) | 61.3% | -18% | 90% (active) | 67.2%
7 | O=C1O/C(=C\c2ccccc2)c2ccccc21 | 3% | 66% | 46.5% | -41% | 20% | 37.1% | 1% | 47% | 47.6% | -4% | -1% | 1.8% | 40% | 63% | 54.5% | 2% | 50% | 68.3%
8 | O=C1OC2=C(CCc3nc(-c4ccccc4)sc32)C(N(c2ccccc2)c2ccccc2)C1(Cl)Cl (configuration not stated) | -4% | 11% | 63.6% | -5% | 12% | 41.8% | 1% | 19% | 73% (active) | -13% | -15% | 60.1% | 0% | -3% | 49% | 2% | 9% | 68.7%
9 | O=C1NC(=Nc2ccccc2)C(=Nc2ccccc2)N1c1ccccc1 | -8% | 99% (active) | 87.8% (active) | -7% | 98% (active) | 90.8% (active) | -7% | 99% (active) | 85.6% (active) | -33% | 94% (active) | 85.8% (active) | -36% | 99% (active) | 89.5% (active) | -2% | 99% (active) | 85.9% (active)
10 | NC(=S)c1cccc(OCCCOc2ccccc2)c1 | 2% | 4% | 99.2% (active) | 0% | 14% | 99.6% (active) | 11% | 17% | 98.7% (active) | -8% | 1% | 98.2% (active) | 6% | 13% | 99.5% (active) | 4% | 30% | 99.3% (active)
11 | COC(=O)C(CBr)CBr | 25% | 100% (active) | -20.9% | 34% | 99% (active) | 9.55% | 22% | 98% (active) | -5.25% | 21% | 99% (active) | 10.7% | 47% | 100% (active) | 5.8% | 39% | 99% (active) | -14.7%
12 | O=[N+]([O-])c1cc(F)c(Sc2cc(Br)c([N+](=O)[O-])cc2F)cc1Br | 1% | -16% | 8.85% | -1% | -8% | 9.55% | -1% | -7% | 3.05% | 1% | -21% | 43.5% | 6% | -3% | 28.9% | 0% | -4% | 19.9%
13 | COC(=O)C1(Cc2ccc3c(c2)CCC3)Cc2ccccc2C1O (configuration not stated) | -3% | 99% (active) | 76.5% (active) | -40% | 99% (active) | 84.1% (active) | -44% | 99% (active) | 86.2% (active) | 1% | 99% (active) | 89.8% (active) | -14% | 99% (active) | 89.6% (active) | -21% | 99% (active) | 91% (active)
14 | Cc1cc(Oc2nc(Cl)nc(C(Cl)(Cl)Cl)c2Cl)cc(C)c1N(C)C (tested in a mixture with another compound) | -5% | 10% | 92.8% (active) | -6% | -3% | 95.8% (active) | -2% | 10% | 95.5% (active) | -12% | -9% | 91.9% (active) | 7% | 30% | 92.6% (active) | -8% | -5% | 95.7% (active)
15 | COc1ccc(Cc2cncc3c(O)c(OC)ccc23)cc1O | -1% | 44% | 80.2% (active) | 0% | 50% | 69.2% | -13% | 50% | 39.2% | 2% | 14% | 59.9% | -1% | 21% | 86.4% (active) | 6% | 49% | 89.5% (active)
16 | O=C(CBr)C1(Br)CCN(Cc2ccccc2)CC1 | 19% | 99% (active) | 99.3% (active) | 17% | 99% (active) | 99.8% (active) | 22% | 99% (active) | 99.6% (active) | 8% | 99% (active) | 97.6% (active) | 6% | 99% (active) | 99.5% (active) | 30% | 99% (active) | 99.6% (active)
17 | CSc1cc(-c2cc3ccccc3o2)oc(=O)c1C#N | 6% | -8% | -1.6% | -1% | -10% | -6.6% | 3% | -11% | -24.4% | -9% | -6% | -4.5% | -5% | -8% | 40.1% | -4% | -11% | -23.9%
18 | CN(C)C(=S)SC1(CN2CCOCC2)COc2c(Cl)cc(Cl)cc2C1=O (configuration not stated) | 1% | 97% (active) | 90.4% (active) | 3% | 96% (active) | 76.2% (active) | 3% | 97% (active) | 95.3% (active) | 6% | 96% (active) | 75% (active) | 5% | 96% (active) | 79.3% (active) | 1% | 97% (active) | 89.5% (active)
19 | Cc1cc(N2C(=O)CCSC2=S)c([N+](=O)[O-])cc1C | 32% | 99% (active) | 99.3% (active) | 7% | 99% (active) | 99.6% (active) | 60% | 99% (active) | 99.5% (active) | -5% | 98% (active) | 98.5% (active) | 14% | 99% (active) | 99.5% (active) | 65% | 99% (active) | 99.4% (active)
